BCLXL inh – inhibitors of human Bcl-xL; 0.7% of 320,000 active; AID 2129; inhibition, % at 10.9 µM; GST-Bcl-xL / FITC-Bim BH3 peptide fluorescence polarization; Q07817;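 active = inhibition above the mean of all tested compounds plus 3 SD, cutoff set per campaign, cut at about 30% in these data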;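 note: inhibitors lower millipolarization by displacing the labeled peptide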
Target sequence (Q07817 whole entry, looked up): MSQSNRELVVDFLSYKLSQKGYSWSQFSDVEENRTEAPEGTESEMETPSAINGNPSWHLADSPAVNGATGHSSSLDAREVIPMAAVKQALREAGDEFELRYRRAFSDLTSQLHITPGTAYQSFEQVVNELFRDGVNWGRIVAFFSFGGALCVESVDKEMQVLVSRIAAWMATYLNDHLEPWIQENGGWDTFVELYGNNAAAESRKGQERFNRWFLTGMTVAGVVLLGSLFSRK
MCL1 BIM primary – MCL1-BIM-BH3 interaction inhibition (human) | GST-MCL1 / FITC-Bim-BH3 fluorescence polarization | inhibition, % at 10.9 µM | 0.68% of 320,000 active | AID 2057;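 active = inhibition above the mean inhibition of all tested compounds plus 3 SD, set per campaign, cut at about 40% in these data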;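 note: higher means more loss of mP so more displacement of Bim peptide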
GLD-1 RNA inh – GLD-1-TGE RNA interaction inhibition (C. elegans) | Q17339 | purified GLD-1 + fluorescein TGE RNA, fluorescence polarization | inhibition, % at 5.96 µM | 0.44% of 320,000 active;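 active = percent inhibition above a per-plate cutoff, the plate mean of test compounds plus 3 SD, cut at about 30% in these data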
Target sequence (Q17339 whole entry, looked up): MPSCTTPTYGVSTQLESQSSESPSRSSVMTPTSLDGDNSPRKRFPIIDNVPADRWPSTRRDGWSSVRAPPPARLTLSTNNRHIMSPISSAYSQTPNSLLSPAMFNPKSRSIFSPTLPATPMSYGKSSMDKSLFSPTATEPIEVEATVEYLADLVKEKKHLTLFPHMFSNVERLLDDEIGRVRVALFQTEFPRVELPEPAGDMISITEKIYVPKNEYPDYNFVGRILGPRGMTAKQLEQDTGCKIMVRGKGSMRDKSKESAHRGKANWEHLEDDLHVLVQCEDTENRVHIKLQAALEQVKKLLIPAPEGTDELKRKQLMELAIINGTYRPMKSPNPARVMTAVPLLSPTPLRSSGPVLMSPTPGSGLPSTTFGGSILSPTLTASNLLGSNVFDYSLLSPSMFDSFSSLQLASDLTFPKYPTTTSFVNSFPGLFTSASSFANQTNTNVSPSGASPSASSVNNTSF
E coli Lon inh – inhibits E. coli Lon protease; purified E. coli Lon protease, fluorescence polarization; inhibition, % at 7.94 µM; 0.42% of 360,000 active; AID 602123; in the data active = inhibition above about 13%, passing the limit was not always enough
MEX-5 binding – C. elegans MEX-5 TCR-2 RNA binding activity; Q9XUB2; MEX-5/FITC-TCR2 RNA binding, fluorescence polarization; active compounds read low; activity score (negative = inhibition of binding), % at 10 µM; 0.38% of 300,000 active;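 active = inhibition past about -25% in most replicates, and total fluorescence under double the plate's negative control median, limit read from the data; inconclusive = replicates evenly split on the limit, or fluorescence at least double controls; inactive = too little inhibition in most replicates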
BCLXL inh confirm – counter-screen for MCL1 inhibitors: confirmation of human Bcl-xL inhibitors; shares compounds with MCL1 BIM primary; GST-Bcl-xL / FITC-Bim BH3 peptide FP binding; inhibition, % at 10.9 µM; 54% of 1,700 active;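 active = inhibition above a cutoff equal to the mean inhibition of all tested compounds plus 3 SD, cut at about 30% in these data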
MCL1 inh confirm – MCL1-BIM-BH3 interaction inhibition, confirmation | shares compounds with MCL1 BIM primary | GST-MCL1 / FITC-Bim-BH3 fluorescence polarization | inhibition, % at 10.9 µM | 61% of 1,700 active | AID 2168;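 active = inhibition above the average of all tested compounds plus 3 SD, cut at about 40% in these data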
GLD-1 TGE cf – GLD-1 TGE RNA interaction inhibition, confirmation; shares compounds with GLD-1 RNA inh; GLD-1/FL-TGE RNA fluorescence polarization, biochemical; AID 2459; 10% of 550 active; inhibition, % at 5.96 µM;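 active = average inhibition across triplicates above the hit cutoff set in the primary screen, cut at about 32% in these data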
E coli Lon conf – E. coli Lon inhibition confirmation; shares compounds with E coli Lon inh; purified E. coli Lon, fluorescence polarization; inhibition, % at 7.94 µM; 31% of 1,400 active; AID 602230; in the data active = inhibition above about 16%
Hits are given with their value; – = inactive; ? = inconclusive; · = no result given; + = active, no number. Compounds with a hit are over-represented: about 1.4% of the library has one in this group of screens.

SMILES | BCLXL inh | MCL1 BIM primary | GLD-1 RNA inh | E coli Lon inh | MEX-5 binding | BCLXL inh confirm | MCL1 inh confirm | E coli Lon conf | others
Cc1ccc(C)c(Cn2c(=O)n(CCCC(=O)NCc3ccco3)c(=O)c3ccccc32)c1 | – | – | – | – | – | · | · | ·
CC1CC=C2C(C#N)=C(N)C(C#N)(C#N)C(c3cccs3)C2C1 (stereo unspecified) | 91.5 | 96.0 | 69.5 | 42.3 | -30.7 | 52.2 | 67.9 | 16.3
COc1ccc2c3c(cccc13)C(=O)N(O)C2=O | 68.9 | 69.2 | – | 37.7 | – | 67.0 | 77.0 | 86.7
CC(Oc1ccc(F)cc1)C(=O)Nc1ccccc1C(=O)N1CCCCC1 (stereo unspecified) | – | – | – | – | · | · | · | ·
O=C1CCNc2c(Cl)cccc21 | – | – | – | – | – | · | · | ·
N#CC1(C#N)C(c2ccccc2)OC23CCCCC2C1(C#N)C(=N)O3 (stereo unspecified) | 132.2 | 177.5 | 102.0 | 30.2 | -48.6 | – | – | 40.9
CC(=O)Nc1ccc(S(=O)(=O)Nc2nc3ccccc3nc2Sc2nncn2C)cc1 | 78.1 | 77.8 | 37.1 | 19.3 | – | 40.6 | 47.3 | –
c1ccc2sc(N3CCN(Cc4nnnn4CC4CCCO4)CC3)nc2c1 (stereo unspecified) | – | – | – | – | – | · | · | ·
CCCCC1OC23CCCCC2C(C#N)(C(=N)O3)C1(C#N)C#N (stereo unspecified) | 77.8 | 78.1 | 53.8 | 25.3 | – | – | – | – | GLD-1 TGE cf=–
COc1ccc2[nH]c(C)c(CCN(Cc3cccs3)C(=S)Nc3ccccc3)c2c1 | 79.4 | 87.8 | 46.4 | 68.0 | – | 38.1 | 59.2 | 22.1 | GLD-1 TGE cf=–
Cc1ccc[n+](-c2nc([O-])sc2C=O)c1 | 173.4 | + | 156.0 | 91.7 | · | 169.4 | + | 148.3
Cn1c(=O)c(Nc2ccc(O)cc2)c2c3c(cccc31)C(=O)c1ccccc1-2 | 164.1 | + | 154.8 | + | – | 162.6 | + | 121.1
Clc1ccc(C2=CC(c3ccco3)n3ncnc3N2)cc1 (stereo unspecified) | 189.4 | + | 140.7 | 138.8 | -91.2 | 51.3 | 75.8 | 74.7
O=c1cc(CN2CCCc3ccccc32)nc2sccn12 | 199.5 | + | – | 39.1 | ? | 133.7 | 166.3 | 86.3
COc1ccccc1N1C(=O)c2cccc3c(N(C)CCO)ccc(c23)C1=O | 183.0 | + | 171.5 | 175.6 | – | 128.4 | 151.8 | 76.1
CCOc1cc(/C=C2\CCCc3c2nc2ccccc2c3C(=O)O)ccc1OC | 142.6 | 165.7 | 144.7 | 114.9 | – | – | – | 66.2
COc1ccccc1CC(=O)NCc1csc(-c2cccs2)n1 | – | – | – | – | – | · | · | ·
Cn1c(=O)[nH]c2c(Cl)nccc21 | – | – | – | – | – | · | · | ·
CCCCC1OC23CCCCC2C(C#N)(C#N)C1(C#N)C(=N)O3 (stereo unspecified) | 103.3 | 127.0 | 83.4 | 26.4 | – | – | – | –
O=C(COc1cccnc1[N+](=O)[O-])Nc1ncc(Cl)cc1Cl | 64.1 | 78.3 | – | 18.2 | · | 60.8 | 98.5 | –
O=C(NCCc1ccccc1)c1ccc(=O)oc1 | – | – | – | – | – | · | · | ·
CC1(C)CC(NC(=O)C2CCC(=O)N(Cc3ccccc3F)C2)CC(C)(C)C1 (stereo unspecified) | · | · | · | – | – | · | · | ·
c1ccc2c(c1)CCCN2Cc1nnnn1CC1CCCO1 (stereo unspecified) | 161.9 | 196.0 | 107.5 | 73.5 | – | 102.0 | 124.0 | 34.9
N=C1CCC(=N)c2c1c(O)c1ccccc1c2O | 124.6 | 150.4 | 107.3 | 28.7 | – | 119.0 | 144.2 | 44.3
COc1ccc(Br)cc1C1=CC(=O)C[C@H](c2ccc(F)cc2)C1 | · | · | · | – | · | · | · | ·
SMILES | BCLXL inh | MCL1 BIM primary | GLD-1 RNA inh | E coli Lon inh | MEX-5 binding | BCLXL inh confirm | MCL1 inh confirm | E coli Lon conf | others
CCC/C(C#Cc1cc(OC)cc(OC)c1)=C1/c2ccccc2C(=O)N1c1ccccc1 | · | · | – | – | · | · | · | ·
COc1ccc(CCN2C(=O)c3ccccc3C2c2nnnn2Cc2ccccc2)cc1OC (stereo unspecified) | · | · | · | – | · | · | · | ·
COc1cccc2c1C(=O)c1c(O)c3c(c(O)c1C2=O)C[C@@](O)(C(=O)CO)C[C@@H]3O[C@H]1C[C@H](N)[C@H](O)[C@H](C)O1 | + | + | + | + | ? | + | + | +
Cn1nc([N+](=O)[O-])c(C(C#N)c2nc3ccccc3n2C)c(Cl)c1=O (stereo unspecified) | 79.3 | 91.4 | 50.6 | 22.0 | -28.3 | 84.2 | 90.0 | 32.5
COc1cc(NS(=O)(=O)c2ccc(C)cc2)c2ncccc2c1 | – | – | – | – | – | · | · | ·
COc1cc([C@@H]2[C@H]3CNCC=C3C(C#N)=C(N)C2(C#N)C#N)ccc1OC(C)C | – | – | – | – | – | · | · | ·
O=C(NC(c1ccc(F)cc1)c1ccc2ccccc2n1)C1CCN(Cc2ccc3ccccc3n2)CC1 (stereo unspecified) | · | · | · | – | · | · | · | ·
Oc1ccc(C[C@H]2CN([C@@H](Cc3cccc(O)c3)CN3CCC[C@@H]3CN3C(=S)NC[C@@H]3Cc3ccccc3)C(=S)N2CC2CCCCC2)cc1 | · | · | · | – | · | · | · | ·
CCOc1ccc(C2CC=C(C(C)=O)CN2S(=O)(=O)c2ccc(C)cc2)cc1 (stereo unspecified) | · | · | · | – | · | · | · | ·
Cc1ccccc1N1C(=O)c2cccc3c(N(C)CCO)ccc(c23)C1=O | 181.1 | + | 166.6 | 124.3 | ? | 121.1 | 157.1 | 83.9
Cc1nc2ccccc2n2c(O)c(CC(=O)O)cc12 | + | + | 136.6 | 147.6 | ? | 189.5 | + | 119.3
COc1ccc(NC(=O)Nc2cccs2)cn1 | · | · | · | – | – | · | · | ·
Cc1oc2c(O)c(O)ccc2c(=O)c1-c1ccc(Cl)cc1 | – | 43.3 | – | 16.1 | – | 58.1 | 81.3 | –
CCOC(=O)CNc1ccc2c(c1)OCO2 | 154.3 | 176.0 | 83.6 | 64.9 | – | – | – | –
CN1C(=O)NC(c2ccccc2[N+](=O)[O-])C2=C1CCCC2=O (stereo unspecified) | + | + | + | + | -79.8 | 154.2 | 176.7 | +
COC(=O)c1cc(N2CCN(C)CC2)nc2ccccc12 | 138.1 | 144.1 | 85.3 | 96.0 | ? | – | – | 18.9
O=c1[nH]c(Nc2ccccc2Cl)cc2ccccc12 | – | – | – | – | – | · | · | ·
O=C1C(Cl)=C(N2CCN(Cc3ccccc3)CC2)C(=O)N1Cc1ccccc1 | 56.6 | 56.0 | 34.4 | 36.3 | – | – | – | – | GLD-1 TGE cf=–
Cc1ccc(-c2csc3ncnc(N4CCN(C(=O)c5ccco5)CC4)c23)cc1 | – | – | – | – | · | · | · | ·
